From PubChem BioAssay (EPA / NIEHS)
Where “and” joins values, the source holds several entries; their conditions need not be identical. Equal values may be shown once. More than one record can exist for a structure, and the calls need not agree. Calls of active or inactive are those of the source. Rule for the calls: active = hit-call score of the fitted dose curve at least 0.9, where 1 is the maximum; inactive = score below 0.9.

read-out: Tissue plasminogen activator (tPA), PLAT (gene 5327); test: BSK_BF4T_tPA: BioMAP Diversity Plus: BF4T Assay for Tissue plasminogen activator (tPA) Biomarker Activity (AID 2284272); conditions: primary human bronchial epithelial cells with fibroblasts
Description: BSK_BF4T is a cell-based, multiplexed-readout assay that uses bronchial epithelial cells and dermal fibroblasts, a human vascular primary cell, with measurements taken at 24 hours after chemical dosing in a microplate: 96-well plate.BSK_BF4T_tPA is an assay component measured in the BSK_BF4T assay. It measures tPA antibody related to regulation of gene expression using ELISA technology.Data from the assay component BSK_BF4T_tPA was analyzed at the endpoint, BSK_BF4T_tPA, in the positive analysis fitting direction relative to DMSO as the negative control and baseline of activity. Using a type of binding reporter, gain or loss-of-signal activity can be used to understand protein changes. To generalize the intended target to other relatable targets, this assay endpoint is annotated to the 'protease' intended target family, where the subfamily is 'serine protease'.
The levels of cell surface (or secreted, indicated by the prefix "s") biomarker endpoints were measured by ELISA. Overt cytotoxicity to cells in confluent adherent cultures (all systems other than the BT system) was assessed by measuring total protein levels using sulforhodamine B (SRB) staining in parallel cultures at the time of biomarker measurements, indicated as SRB endpoints. For proliferation assays for adherent cell types, individual cell types are cultured at sub-confluence and relative cell numbers quantified by SRB staining at time points optimized for each system (48 h: 3C and CASM3C systems; 72 h: BT and HDF3CGF systems; 96 h: SAg system). SRB was performed by staining cells with 0.1% SRB after fixation with 10% TCA and reading wells at 560 nm.Viability and proliferation of PBMC (T cells) was quantified by Alamar Blue reduction for the SAg and BT systems. For PBMC viability (referred to as PBMC Cytotoxicity within the assay endpoint names), cells were plated (75,000/well in a 96-well plate) and then chemical samples added for 1 h before addition of activators, SEB and TSST-1 (20 ng/mL final concentration each). Cells were incubated for 90 h. Then, Alamar Blue (20 uL/well) (Invitrogen, Cat DAL1100) was added for 6 h, and the plates were read with a fluorescence microplate reader at 546/580 nm (excitation/emission). For PBMC proliferation, cells were plated and activated as above but incubated for only 16 h prior to addition of Alamar Blue. Plates were read after 6 h.

Compound	outcome	AC50
O=C(O)CCC(F)(F)C(F)(F)C(F)(F)C(F)(F)C(F)(F)C(F)(F)F	inactive	–
CN(CCO)S(=O)(=O)C(F)(F)C(F)(F)C(F)(F)C(F)(F)C(F)(F)C(F)(F)C(F)(F)C(F)(F)F	inactive	–
O=S(=O)(O)C(F)(F)C(F)(F)C(F)(F)C(F)(F)C(F)(F)C(F)(F)C(F)(F)C(F)(F)C(F)(F)C(F)(F)F	inactive	2.39 µM (active)
CN(Cc1cnc2nc(N)nc(N)c2n1)c1ccc(C(=O)N[C@@H](CCC(=O)O)C(=O)O)cc1	inactive	–
O=P(O)(O)CCC(F)(F)C(F)(F)C(F)(F)C(F)(F)C(F)(F)C(F)(F)C(F)(F)C(F)(F)F	inactive	19.2 µM (active)
O=P(O)(O)CCC(F)(F)C(F)(F)C(F)(F)C(F)(F)C(F)(F)C(F)(F)F	inactive	14.6 µM (active)
OCC(F)(F)C(F)(F)C(F)(F)C(F)(F)C(F)(F)C(F)(F)C(F)(F)C(F)(F)C(F)(F)C(F)(F)C(F)(F)F	inactive	–
O=C(CC(=O)C(F)(F)C(F)(F)C(F)(F)F)c1cccs1	–	30 µM (active)
C=CC(=O)OCCC(F)(F)C(F)(F)C(F)(F)C(F)(F)C(F)(F)C(F)(F)C(F)(F)C(F)(F)F	inactive	–
O=C(O)C(F)(F)OC(F)(F)C(F)(F)OC(F)(F)C(F)(F)OC(F)(F)C(F)(F)C(F)(F)C(F)(F)F	–	8.23 µM (active) and 8.02 µM (active)
O=C(O)CCC(F)(F)C(F)(F)C(F)(F)C(F)(F)C(F)(F)F	inactive	–
